The values below come from PubChem BioAssay (EPA / NIEHS).

Each structure is given as a SMILES string. The source made the active and inactive calls. The calls were made as follows: active = hit-call score of the fitted dose curve at least 0.9, where 1 is the maximum; inactive = score below 0.9.

What all share (conditions): mRNA level, 48 h; actives raise or lower the signal
Read-out in assay [1]: Tumor necrosis factor receptor superfamily member 6 (Homo sapiens) (UniProt P25445)
Briefly: LTEA_HepaRG_FAS: Life Technologies and Expression Analysis (LTEA) Assay for Fas cell surface death receptor (FAS) using HepaRG (AID 2283447). The procedure, abridged: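 Differentiated HepaRG cells in serum-free induction medium were exposed 48 h to 8 half-log concentrations up to 100 uM in 0.5% DMSO, in duplicate. FAS mRNA was measured by qRT-PCR normalised to ACTB, GAPDH and POLR2A; bidirectional fit versus DMSO.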

Read-out in assay [2]: Cyclin D2 (CCND2), CCND2 (gene 894)
Briefly: LTEA_HepaRG_CCND2: Life Technologies and Expression Analysis (LTEA) Assay for Cyclin D2 (CCND2) using HepaRG (AID 2283449).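 Also: CCND2 transcript measured by TaqMan qRT-PCR and normalised to three housekeeping genes.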 The procedure, abridged:
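HepaRG, 48 h dosing, 8-pt half-log curve from 100 uM, 0.5% DMSO; duplicate wells. Readout: CCND2 transcript by microfluidic qRT-PCR, housekeeping-normalised; bidirectional fit vs DMSO baseline.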

Read-out in assay [3]: Cyclin Dependent Kinase Inhibitor 1A (CDKN1A), CDKN1A (gene 1026)
Briefly: LTEA_HepaRG_CDKN1A: Life Technologies and Expression Analysis (LTEA) Assay for Cyclin Dependent Kinase Inhibitor 1A (CDKN1A) using HepaRG (AID 2283450). The procedure, abridged:
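Read-out is CDKN1A mRNA by TaqMan qRT-PCR, normalized to three housekeeping genes and fitted in both directions against the DMSO baseline. Human HepaRG cells were treated 48 h with test chemicals up to 100 uM in half-log steps, 0.5% DMSO.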

Read-out in assay [4]: Cyclin D1 (CCND1), CCND1 (gene 595)
Description: LTEA_HepaRG_CCND1: Life Technologies and Expression Analysis (LTEA) Assay for Cyclin D1 (CCND1) using HepaRG (AID 2283451). A digest of the protocol: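 HepaRG plated 48 h, medium switched to serum-free induction medium, chemicals added in duplicate (top 100 uM, half-log steps, 0.5% DMSO) for 48 h, cells lysed, RNA measured by TaqMan qRT-PCR.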

Read-out in assay [5]: catalase (CAT), CAT (gene 847)
Briefly: LTEA_HepaRG_CAT: Life Technologies and Expression Analysis (LTEA) Assay for catalase (CAT) using HepaRG (AID 2283452). A digest of the protocol: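 HepaRG cells in serum-free induction medium, 0.5% DMSO vehicle, exposed 48 h in duplicate over 8 half-log concentrations from 100 uM. CAT mRNA measured by qRT-PCR, normalized to ACTB, GAPDH, POLR2A; bidirectional fit versus DMSO.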

Read-out in assay [6]: flavin-containing dimethylaniline monooxygenases 3 (FMO3), FMO3 (gene 2328)
Briefly: LTEA_HepaRG_FMO3: Life Technologies and Expression Analysis (LTEA) Assay for flavin-containing dimethylaniline monooxygenases 3 (FMO3) using HepaRG (AID 2283453).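 As to AC50: differentiated human HepaRG liver cells in serum-free induction medium.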 A digest of the protocol: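 FMO3 transcript quantified by TaqMan qRT-PCR against three housekeeping genes after 48 h chemical exposure of HepaRG cells. Eight-point half-log series, top 100 uM, 0.5% DMSO vehicle; phenobarbital 1mM induction control; up- or down-regulation fitted.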

Read-out in assay [7]: Cytochrome P450 (CYP1A1), CYP1A1 (gene 1543)
Briefly: LTEA_HepaRG_CYP1A1: Life Technologies and Expression Analysis (LTEA) Assay for Cytochrome P450 (CYP1A1) using HepaRG (AID 2283454). The procedure, abridged: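 HepaRG, 48 h post-plating switched to serum-free induction medium; 8-pt conc-response (top 100 uM, half-log, 0.5% DMSO), duplicates, 48 h. Lysis in RLT, TaqMan qRT-PCR for CYP1A1; gain or loss vs DMSO.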

Read-out in assay [8]: CFLAR gene, CFLAR (gene 8837)
Description: LTEA_HepaRG_CFLAR: Life Technologies and Expression Analysis (LTEA) Assay for CFLAR gene using HepaRG (AID 2283455). A digest of the protocol:
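qRT-PCR read-out (Fluidigm/TaqMan) of CFLAR mRNA, normalized to three housekeeping genes, in differentiated human HepaRG cells after 48 h chemical exposure; 8-point half-log series from 100 uM in 0.5% DMSO; bidirectional curve fitting versus DMSO.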

Read-out in assay [9]: Forkhead box O1 (FOXO1), FOXO1 (gene 2308)
Briefly: LTEA_HepaRG_FOXO1: Life Technologies and Expression Analysis (LTEA) Assay for Forkhead box O1 (FOXO1) using HepaRG (AID 2283456). A digest of the protocol: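 HepaRG, 48 h exposure, 8-pt half-log series from 100 uM in 0.5% DMSO, duplicates; Fluidigm qRT-PCR mRNA, housekeeping-normalised; bidirectional fit vs DMSO baseline.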

Read-out in assay [10]: growth arrest and DNA damage 45 (GADD45A), GADD45A (gene 1647)
Description: LTEA_HepaRG_GADD45A: Life Technologies and Expression Analysis (LTEA) Assay for growth arrest and DNA damage 45 (GADD45A) using HepaRG (AID 2283458). The procedure, abridged: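 Transcript induction or loss, quantified by TaqMan qRT-PCR against three housekeeping genes, is the read-out. HepaRG cells received chemicals for 48 h across eight half-log concentrations from 100 uM in 0.5% DMSO; gain and loss fitted relative to DMSO.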

Read-out in assay [11]: Forkhead box O3 (FOXO3), FOXO3 (gene 2309)
Briefly: LTEA_HepaRG_FOXO3: Life Technologies and Expression Analysis (LTEA) Assay for Forkhead box O3 (FOXO3) using HepaRG (AID 2283459). The procedure, abridged: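 qRT-PCR readout of FOXO3 transcript, normalized to three housekeeping genes (ACTB, GAPDH, POLR2A); gain or loss fitted against 0.5% DMSO vehicle. HepaRG cells, 48 h chemical exposure, 8-point half-log series, top 100 uM.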

Read-out in assay [12]: ABC Transporter (ABCB1), ABCB1 (gene 5243)
Description: LTEA_HepaRG_ABCB1: Life Technologies and Expression Analysis (LTEA) Assay for ABC Transporter (ABCB1) using HepaRG (AID 2283460). The procedure, abridged: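 HepaRG, 48 h exposure, 8-pt half-log series from 100 uM, 0.5% DMSO vehicle, duplicates. Readout: ABCB1 transcript by Fluidigm TaqMan qRT-PCR, housekeeping-normalized; bidirectional curve fit vs DMSO baseline.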

For orientation: AC50 means the concentration giving half of the maximal activity seen. Take `NC(=O)NN=Cc1ccc([N+](=O)[O-])o1`: the result in assay [1], in assay [3], in [4], in assay [5], in [6] and in assay [8] was inactive. Also, the compound was classed as inactive in assay [9], in assay [10], in assay [11] and in [12]. Besides, the values for the AC50 in assay [2] and in [7] were 0.0722 µM (active) and 50 µM (active), respectively.

For the compound `Cc1nccn1-c1ccc(Sc2cccc(C3(C(N)=O)CCOCC3)c2)cc1`, the compound was classed as inactive in [1], in assay [2], in assay [7] and in [11]. The half-maximal activity concentration (AC50) is 12.3 µM (active) in [3]; 8.97 µM (active) in [5]; 9.6 µM (active) in assay [6]; 9.73 µM (active) in assay [9]; 10.9 µM (active) in assay [10]; 21 µM (active) in assay [12].

As to `O=C(O)[C@H](O)[C@@H](O)C(=O)O`, the call in [1], in [2], in [3], in [4], in assay [5] and in assay [6] was inactive. Further, the outcome in [8], in assay [9], in assay [10], in assay [11] and in assay [12] was inactive.

As to `CCCc1ccccc1`, the call in assay [1], in assay [3], in [5], in [6], in assay [7] and in [9] was inactive. Also, the compound was classed as inactive in [10], in assay [11] and in assay [12].

As for `OC[C@H]1O[C@@H]2O[C@H]3[C@H](O)[C@@H](O)[C@@H](O[C@H]4[C@H](O)[C@@H](O)[C@@H](O[C@H]5[C@H](O)[C@@H](O)[C@@H](O[C@H]6[C@H](O)[C@@H](O)[C@@H](O[C@H]7[C@H](O)[C@@H](O)[C@@H](O[C@H]1[C@H](O)[C@H]2O)O[C@@H]7CO)O[C@@H]6CO)O[C@@H]5CO)O[C@@H]4CO)O[C@@H]3CO`, the compound was called inactive in assay [1], in assay [2], in assay [3], in assay [5], in assay [6] and in [9]. Moreover, the compound was called inactive in assay [10], in assay [11] and in [12].

In the case of `CNC(C)=O`, the call in assay [1], in assay [2], in [3], in assay [5], in [6] and in [8] was inactive. The compound was called inactive in assay [9], in assay [10], in assay [11] and in assay [12]. In assay [7], the AC50 was 75.2 µM (active).

Take `OC(CCl)CCl`: the result in [1], in [2], in assay [3], in assay [4], in [5] and in assay [6] was inactive. Besides, the compound was called inactive in assay [8], in [9], in [10], in assay [11] and in assay [12]. For the same compound, the half-maximal activity concentration (AC50) in assay [7] is 50 µM (active).

In the case of `CCOC(N)=O`, the call in [1], in assay [2], in assay [3], in assay [4], in assay [5] and in assay [6] was inactive. Moreover, the outcome in assay [8], in [9], in [10], in [11] and in assay [12] was inactive. Besides, the AC50 in [7] is 50 µM (active).

`Cc1ccc(S(=O)(=O)NC(=O)NN2CCCCCC2)cc1`: the outcome in [1], in assay [2], in assay [3], in [5], in assay [6] and in assay [9] was inactive. The result in assay [10] and in assay [11] was inactive. In assay [12], the AC50 is 20.1 µM (active).

On to `CCCCN1C(=O)[C@@H]([C@H](O)C2CCCCC2)NC(=O)C12CCN(Cc1ccc(Oc3ccc(C(=O)O)cc3)cc1)CC2`, for which the result in [1], in assay [3] and in [10] was inactive. In addition, the AC50 in assay [5] was 2.04 µM (active); in assay [6] it was 3.54 µM (active); in [8], 2.28 µM (active); in [9], 6.4 µM (active); in assay [11], 4.14 µM (active); in [12], 2.24 µM (active).
